# Screens: PubChem, National Center for Advancing Translational Sciences (NCATS)
# ELG1 DNA repair – inhibitors of ELG1-dependent DNA repair in HEK293T cells | Potency, µM (titrated, usually from 46.1 µM), without a hit: at the highest dose activity change, negative = inhibition, most hits filed as inhibitors | actives 2.3% (n = 330,000) | HEK293T ELG1-luciferase reporter, luminescence, 16 h; DNA damage induced by 5-fluorouridine; further: on the % scale 0 is the no-effect control and ±100 the full control effect; nearly all actives have a fitted effect of over 55% in size
#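 HEK293T cells expressing luciferase-tagged ELG1 (2,000/well) received 5-Fluorouridine plus compound or DMSO for 16 hr at 37 °C. Luciferase was read by ONE-Glo luminescence after 30 min at room temperature.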
# Rab9 promoter act – activates the Rab9 promoter; AID 485297; Huh7 Rab9 promoter-luciferase reporter, luminescence, 24 h; actives 2.8% (n = 320,000); Potency, µM (doses to about 9.22 µM), without a hit: at the top dose activation, negative = inhibition, actives largely listed as activators; further: % of control where 0% means no effect; nearly all actives have a fitted effect of over 60% in size
#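 Rab9 promoter-driven luciferase in stably transfected Huh7 cells; 1500 cells/well rested 2 h, exposed to compound in DMSO for 24 h at 37 °C, 5% CO2. Luminescence read 10 min after adding luciferase reagent at ambient temperature.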
# NPC1 promoter act – NPC1 promoter activation; Potency, µM (top dose mostly 9.22 µM), without a hit: top-dose activation, usual class: activators; actives 2.4% (n = 320,000); Huh7 NPC1 promoter luciferase reporter, 24 h; AID 485313; further: % of control where 0% means no effect; nearly all actives have a fitted effect of over 60% in size
#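 Compounds in DMSO were transferred onto Huh7 NPC1-luciferase reporter cells pre-incubated 2 h; after 24 h at 37 °C, Amplite reagent was dispensed and luminescence recorded 10 min later.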
# SMN2 splice up – increases expression of the SMN2 splice variant; actives 2.8% (n = 210,000); Potency, µM (series often up to 46.1 µM), without a hit: top-dose activity change, positive = activation, hits mostly activators; AID 1458; HEK293 SMN2-luciferase splicing reporter, luminescence, 30-36 h; further: % of control where 0% means no effect; nearly all actives have a fitted effect of over 55% in size
#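 HEK293 cells carry an SMN2 […]–luciferase reporter in which exon 7 inclusion puts luciferase in frame. Cells were plated 10-12 h before compound addition, then incubated 30-36 h at 37C. ONE-Glo luminescence was read; sodium butyrate at 4.5 mM final served as control.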
# FLuc modulator – firefly luciferase modulation, counter-screen for miR-21 project | P08659 | actives 6.9% (n = 360,000) | purified FLuc, Km substrates, luminescence inhibition | Potency, µM (top dose mostly 57.5 µM), without a hit: at the top dose activity change, negative = inhibition, usual class: inhibitors;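 further: plate controls were vehicle for no effect and reference inhibitor for full effect; nearly all actives have a fitted effect of over 55% in size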
# Target sequence (P08659 whole entry, looked up): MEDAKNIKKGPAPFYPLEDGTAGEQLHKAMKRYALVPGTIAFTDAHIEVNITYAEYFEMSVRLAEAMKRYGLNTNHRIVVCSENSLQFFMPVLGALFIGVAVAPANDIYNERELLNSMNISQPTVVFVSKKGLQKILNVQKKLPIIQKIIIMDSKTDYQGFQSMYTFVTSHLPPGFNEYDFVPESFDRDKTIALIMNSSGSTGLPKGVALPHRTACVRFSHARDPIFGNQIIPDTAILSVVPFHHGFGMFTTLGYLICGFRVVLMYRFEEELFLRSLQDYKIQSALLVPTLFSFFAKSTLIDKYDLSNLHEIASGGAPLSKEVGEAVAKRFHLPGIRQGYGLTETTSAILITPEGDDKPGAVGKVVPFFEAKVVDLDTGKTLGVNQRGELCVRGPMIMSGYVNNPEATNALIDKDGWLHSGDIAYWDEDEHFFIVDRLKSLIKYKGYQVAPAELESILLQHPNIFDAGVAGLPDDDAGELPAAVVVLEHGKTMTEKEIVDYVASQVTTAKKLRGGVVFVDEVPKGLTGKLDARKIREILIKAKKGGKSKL
#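 Biochemical qHTS of compounds, final roughly 60 µM downward over six points, against 10 nM purified firefly luciferase using Km concentrations of substrates (10 uM D-luciferin, 10 uM ATP) in Tris acetate pH 7.5 buffer; luminescence output.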
# ELG1 genotox – induces genotoxicity in HEK293T cells with luciferase-tagged ELG1. HEK293T ELG1-luciferase reporter, luminescence, 16 h. Potency, µM (series often up to 46 µM), without a hit: at the top dose activity change, positive = activation, usual class: activators. actives 1.3% (n = 330,000); further: % of control where 0% means no effect; nearly all actives have a fitted effect of over 60% in size
#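 HEK293T cells expressing luciferase-tagged ELG1 were exposed to compound or DMSO vehicle for 16 hr at 37 °C and 5% CO2. Luciferase activity was then measured with ONE-Glo after 30 min at room temperature.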
# Starred values were filed as active, the others as inactive; ? = inconclusive; nt = no result given; [ ] = another dose, or the depositor's remark. This is a sample that favours compounds with a hit; in the whole collection about 9.2% have one here. The call rests on the fitted dose curve; in most records, active means well fitted curve in the direction sought with a large enough effect; inconclusive means small, poorly fitted or top-dose-only effect, or another doubt; inactive means no such curve, though single readings can be large; an effect the other way counts as inactive or inconclusive. Potency means the concentration at half of the fitted maximal effect.
SMILES,ELG1 DNA repair,Rab9 promoter act,NPC1 promoter act,SMN2 splice up,FLuc modulator,ELG1 genotox
COc1cc2c3cc1Oc1c(O)c(OC)cc4c1[C@@H](Cc1ccc(cc1)Oc1cc(ccc1O)C[C@H]3N(C)CC2)N(C)CC4,nt,nt,nt,-21%[9.22 µM],nt,nt
N#CC(C#N)=NNc1ccc(-n2ccc(C(F)(F)F)n2)cc1,?,-41%,-35%,nt,15µM*,-16%
O=C(O)c1cc(N=Nc2ccc([As](=O)(O)O)cc2)ccc1O,nt,nt,nt,-1%[9.22 µM],nt,nt
CCN(CC)c1ccc(C=C2C(=O)N(C)C(=S)N(C)C2=O)o1,?,?,14%,?,?,?
C=C(C=O)CC1CC(O)[C@]2(C)OC3CC4OC5C[C@]6(C)O[C@]7(C)CCC8OC9C[C@]%10(C)OC%11C(C)=CC(=O)OC%11CC%10OC9C[C@@H](C)C8OC7CC6O[C@]5(C)CC5OC5C4OC3CC2O1 (stereo partly specified),4.1µM*,-42%,-39%,nt,0%,-17%
O=C(c1ccc(F)cc1)C(Cc1ccccc1)N1CCCCC1 (stereo unspecified),?,?,16%,29%,19µM*,16%
COc1cccc(N=Nc2c(O)[nH]c(=S)[nH]c2=O)c1,?,?,21%,nt,13µM*,?
C[C@@H]1C(=O)O[C@@H]2C[C@]34[C@H]5C[C@@H](C(C)(C)C)[C@@]36[C@@H](OC(=O)[C@@H]6O)O[C@@]4(C(=O)O5)[C@@]12O,nt,nt,nt,-9%[20.6 µM],nt,nt
COc1ccc(-c2cc(=Nc3ccccc3)c3cc(C)ccc3o2)cc1,?,21%,6%,?,27µM*,?
Cc1ccc(NC(=O)CN2C(=O)CN=C(c3ccccc3)c3cc(Cl)ccc32)cc1,7.3µM*,-2%,1%,-51%,10%,-27%
CC(C)c1ccc(N=Nc2c(O)[nH]c(=O)[nH]c2=O)cc1,?,?,?,nt,2.4µM*,?
O=C(O)C(Cl)(Cl)Br,nt,nt,nt,-4%,nt,nt
Oc1c(Cl)cc(Cl)cc1Cl,nt,nt,nt,-1%,nt,nt
C=C(Cl)Cl,nt,nt,nt,-4%,nt,nt
Cc1ccc(S(=O)ON2CCC(C(=O)O)(c3ccccc3)CC2)cc1 (stereo unspecified),nt,nt,nt,-1%[9.22 µM],nt,nt
CCBr,nt,nt,nt,12%,nt,nt
C=CCn1c(O)c(C(C)=Nc2cc(OC)ccc2OC)c(=O)[nH]c1=O,0%,15%,-3%,10%,0%,23µM*
Cc1ccc(-c2nc(N3CCOCC3)s[n+]2-c2ccccc2)cc1,?,24%,8%,22%,9.5µM*,?
Cc1c(C(=O)N2CCC3(CC2)OCCO3)sc2ncnc(N3CCc4ccccc4C3)c12,21µM*,-5%,-4%,-52%,?,-5%
O=[As](O)(O)c1ccc(N=Nc2ccc([As](=O)(O)O)cc2)cc1,nt,nt,nt,-8%[9.22 µM],nt,nt
C[C@@H]1CC[C@@]2(OC1)O[C@H]1[C@@H](O)[C@H]3[C@@H]4CC[C@H]5C[C@@H](O[C@@H]6O[C@H](CO)[C@H](O[C@@H]7O[C@H](CO)[C@@H](O)[C@H](O[C@@H]8OC[C@@H](O)[C@H](O)[C@H]8O)[C@H]7O[C@@H]7O[C@H](CO)[C@@H](O)[C@H](O[C@@H]8O[C@H](CO)[C@@H](O)[C@H](O)[C@H]8O)[C@H]7O)[C@H](O)[C@H]6O)[C@H](O)C[C@]5(C)[C@H]4CC[C@]3(C)[C@H]1[C@@H]2C,nt,nt,nt,-30%,nt,nt
CNC(=O)Oc1ccc(-c2cn3cc(Cl)ccc3n2)cc1,?,0.63µM*,0.89µM*,5µM*,1.1µM*,?
CCC(=O)Oc1ccc(C(=O)Nc2cccc(C(=O)c3ccccc3)c2)cc1,-25%,2%,3%,-25%,17µM*,-9%
Cc1cn2c(=O)cc(COC(=O)c3ccccc3F)nc2s1,nt,nt,nt,nt,2.7µM*,nt
CCCCCCOc1ccc(CN2CCN(C)CC2)cc1,?,?,?,-3%,6.7µM*,5.8µM*
SMILES,ELG1 DNA repair,Rab9 promoter act,NPC1 promoter act,SMN2 splice up,FLuc modulator,ELG1 genotox
COc1ccc(/C=C2\Oc3cc(OC(=O)N4CCOCC4)ccc3C2=O)c(OC)c1,-4%,1%,3%,nt,?,-5%
C=CC(N)=O,nt,nt,nt,-11%,nt,nt
CCOc1ccc(N)cc1,nt,nt,nt,-4%,nt,nt
O=c1[nH]c(=S)[nH]c(O)c1N=Nc1ccc(SC(F)F)cc1,?,3.2µM*,3.2µM*,nt,1.2µM*,6.5µM*
BrC(Br)Br,nt,nt,nt,3%,nt,nt
CCOc1ccc(NC(=O)c2cccn(Cc3cccc(Cl)c3)c2=O)cc1,nt,nt,nt,nt,17µM*,nt
